# From PubChem BioAssay
# ST2 inh: IL1RL1 inhibition; Q01638; AlphaLISA ST2-Fc/biotin-IL-33 interaction, 1 h; inhibition, % for hits at 17 µM; hit rate 2.3% among 78,000; AID 1259354; in the data active = inhibition above about 30%
# Target sequence (Q01638 whole entry, looked up): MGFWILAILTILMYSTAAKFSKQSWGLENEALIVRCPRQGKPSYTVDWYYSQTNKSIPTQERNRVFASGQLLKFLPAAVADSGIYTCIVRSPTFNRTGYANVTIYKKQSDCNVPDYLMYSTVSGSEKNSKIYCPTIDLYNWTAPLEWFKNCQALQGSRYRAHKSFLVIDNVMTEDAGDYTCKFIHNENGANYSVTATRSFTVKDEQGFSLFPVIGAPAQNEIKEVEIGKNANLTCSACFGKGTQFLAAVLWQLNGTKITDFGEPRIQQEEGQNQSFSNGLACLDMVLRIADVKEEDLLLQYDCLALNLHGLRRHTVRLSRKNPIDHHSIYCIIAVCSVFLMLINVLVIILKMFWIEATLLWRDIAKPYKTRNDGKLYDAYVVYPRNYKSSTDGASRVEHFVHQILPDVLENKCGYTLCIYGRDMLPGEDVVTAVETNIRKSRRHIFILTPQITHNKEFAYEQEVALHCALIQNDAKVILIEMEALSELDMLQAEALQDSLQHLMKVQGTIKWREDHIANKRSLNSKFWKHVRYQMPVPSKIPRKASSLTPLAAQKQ
# Active calls of the source: *; i = inactive; ! = a repeat was not active. The sample as a whole holds a higher share of hits than the screen did.
SMILES,ST2 inh
Cc1nn(S(=O)(=O)c2ccccc2[N+](=O)[O-])c(C)c1Sc1ccc([N+](=O)[O-])cc1,43.0%*
Cc1cc([N+](=O)[O-])nn1CCCC(=O)Nc1ccccc1C(F)(F)F,i
O=C(CN1C(=O)c2ccccc2S1(=O)=O)Nc1ccc(Br)cc1F,i
CC(=O)Nc1ccc(NC(=O)Nc2ccccc2)cc1,i
O=C(COc1cc(=O)n2c(n1)SCCC2)c1ccccc1,64.0%*
CS(=O)(=O)c1ccc(CN2C[C@H](O)C[C@H]2c2nc(-c3ccc(OC(F)(F)F)cc3)no2)cc1,32.0%*
COc1ccc(S(=O)(=O)NCc2nc3cccnc3n2Cc2cccc(OC)c2)cc1,i
c1csc(C2=NN3C(C2)c2ccccc2OC32CCCC2)c1 (stereo unspecified),i
COc1ccc(-n2c(CCN)n[nH]c2=O)cc1OC,i
CCCCN(CCCC)S(=O)(=O)c1ccc(C(=O)Nc2nnc(-c3ccc(F)cc3)o2)cc1,i
Cc1ccc2[nH]c(Sc3nc4c(c(=O)n(C)c(=O)n4C)n3C)nc2c1C,i
COc1ccc(NS(C)(=O)=O)cc1,i
COc1ccccc1-c1ccnc(-n2ncc(C(=O)NC(c3ccncc3)c3ccc(C)cc3)c2C)n1 (stereo unspecified),i
COc1ccc(C2=C/C(=C/c3cccc(OC)c3OC)C(=O)O2)c(OC)c1,34.0%*
CC1CC(=O)N(CC(=O)NCc2ccco2)c2ccccc2S1 (stereo unspecified),i
COc1cccc(NC(=O)N[C@H]2CCN3C(=O)[C@@H](Cc4ccccc4)NC(=O)[C@H]23)c1,i
CC1=C[C@@H](CNC(=O)C2CCCCC2)[C@H](C(C)C)C[C@H]1CC(=O)NCc1cccnc1,i
CC(=O)N1CCc2cc(Br)cc(S(=O)(=O)CCC(=O)NC3CCCCC3C)c21 (stereo unspecified),i
COc1ccc(N=Cc2c(Nc3ccccc3)nc3c(C)cccn3c2=O)cc1,i
C=CCn1c(SCC(=O)Nc2sc3c(c2C(=O)OCC)CCC3)nc2ccccc2c1=O,i
CCN(C(=O)c1ccccc1NCC(=O)O)C1CCOC(C)(C)C1 (stereo unspecified),i
Cc1cccc(C)c1NC(=O)Nc1ccc(Cl)c(Cl)c1,i
CC(=O)N1CCN(c2ccc([N+](=O)[O-])c(NC(C)C34CC5CC(CC(C5)C3)C4)c2)CC1 (stereo unspecified),i
Cc1ccccc1NC(=O)Cn1c(=O)n(CC2CCC(C(=O)NC(C)C)CC2)c(=O)c2sccc21 (stereo unspecified),i
Cc1ccc2oc(-c3ccc(F)cc3)nc2c1,i
SMILES,ST2 inh
Cc1ccc(NS(=O)(=O)c2c(C)[nH]c(=O)[nH]c2=O)c(Br)c1,i
COCCNC(=O)c1cc2cc3ccc(OC)cc3nc2o1,i
O=[N+]([O-])c1ccc(Cl)c(N=Cc2ccc(Br)c([N+](=O)[O-])c2)c1,i
O=C(Nc1nccs1)c1ccc2nc(-c3ccco3)c(-c3ccco3)nc2c1,30.0%*
Cc1ccc(NCC(O)Cn2c(C)c(C)c3ccccc32)cc1 (stereo unspecified),36.0%*!
COc1ccc(Cl)cc1C(=O)Nc1ccc(Nc2nc(C)cc(Nc3ccccc3)n2)cc1,i
C=CCNc1nc2ccccc2nc1NS(=O)(=O)c1ccc(Br)cc1,33.0%*
O=C(Cc1cccs1)N1CCC(Cc2ccccc2)CC1,i
Cc1nc(CCNC(=O)c2cnn(-c3ccccn3)c2C)sc1C,i
OC(Cc1ccccc1)c1ccccc1 (stereo unspecified),i
COc1cc2c(cc1OC)CN(C1CCCN(Cc3csc(C(C)=O)c3)C1)CC2 (stereo unspecified),i
CN(C)c1ccc(Nc2c([N+](=O)[O-])cc([N+](=O)[O-])c3cccnc23)cc1,95.0%*
COc1cc2nc(-c3ccc(N(C)C)cc3)n(C)c2cc1OC,i
O=C1OC(c2cccc(I)c2)=N/C1=C\c1ccc([N+](=O)[O-])cc1,i
O=C(C1CCC1)N1CCc2cc(S(=O)(=O)Nc3ccc(Cl)cc3)ccc21,i
COc1ccccc1N1CCN([C@@H]2[C@H](O)[C@H](CO)O[C@@H]2CNS(=O)(=O)c2ccc(C)cc2)CC1,73.0%*
CSc1nnnn1-c1ccccc1,i
O=C(NC1CC1)c1cc2n(n1)CCCN(C(=O)Cc1noc3ccccc13)C2,i
CC(C)(C(=O)N1CC[C@H]2CC[C@@H](C1)N2)c1ccccc1,i
CCOc1ccc(C2C(C#N)=C(N)Oc3n[nH]c(C)c32)cc1 (stereo unspecified),i
Cc1nnc(-c2cccc(-c3cc(NCc4ccccn4)nc4[nH]ccc34)c2)o1,35.0%*
O=C(c1ccccc1Cl)N1CCN(c2ccc([N+](=O)[O-])c(N3CCOCC3)c2)CC1,i
COc1cc(C2C(C#N)=C(N)OC3=C2C(=O)CC(c2ccccc2)C3)ccc1O (stereo unspecified),i
O=C(Nc1ccccc1)Nc1cccc(F)c1,i
Cc1cc(N2CCN(C)CC2)nc2ccc(NC(=O)c3ccc(F)cc3Cl)cc12,i
SMILES,ST2 inh
C=CCc1ccccc1OC(C)/C(N)=N\O (stereo unspecified),i
Cc1ccc(C(=O)Nc2nc(-c3ccccc3)cs2)c(Cl)c1,i
O=C1NC(=Nc2ccccc2Cl)S/C1=C/c1ccc([N+](=O)[O-])cc1,31.0%*
CN(c1ccccc1)c1ccc(/C=C/[N+](=O)[O-])cc1,50.0%*
CCn1c(/C=C/c2cccnc2)nc2ccccc2c1=O,96.0%*
COc1cccc(NC(=O)N[C@H]2[C@H](O)[C@@H](N3CCCC3)[C@@H]3OC[C@H]2O3)c1,47.0%*
Cc1ccc2nc(-c3ccccn3)c(Nc3ccc4c(c3)OCCO4)n2c1,31.0%*
Oc1ccc(Cn2cnc3ccccc32)c2cccnc12,i
CN(Cc1ccco1)C(=O)CN1C(=O)/C(=C\c2ccc(C(F)(F)F)cc2)Sc2ccccc21,31.0%*
COc1ccc(C2=NN(CC(=O)NCC3CCCO3)C(=O)CC2)cc1 (stereo unspecified),i
COc1ccccc1C1CC(c2ccccc2)=NN1C(=O)c1ccccc1 (stereo unspecified),i
c1ccc(-c2nnc([C@H]3CCN(Cc4ccco4)C3)o2)cc1,i
COc1ccc2c(c1)CCc1c(C(=O)N(C)c3ccccc3)noc1-2,i
Cn1cc(S(=O)(=O)CC(=O)N2CCc3ccccc32)c2ccccc21,i
CC(CC(=O)N1CCC(Cc2ccccc2)CC1)c1ccccc1 (stereo unspecified),i
Oc1oc(-c2ccc(Br)cc2)nc1C=Nc1ccc(Cl)cc1Cl,i
Cc1ccc(C(=O)N[C@H]2CO[C@H]3[C@@H]2OC[C@@H]3n2nnnc2-c2ccc(N(C)C)cc2)cc1,i
CCOc1ccc(N2CN=c3s/c(=C/c4cccs4)c(=O)n3C2)cc1,i
CC(=O)Nc1ccc2nc(SCc3nc4ccccc4[nH]3)sc2c1,i
COc1cc(OC)c(OC)cc1CN1CCN(Cc2cc(OC)c(OC)cc2[N+](=O)[O-])CC1,i
Cc1onc(-c2ccccc2)c1[N+](=O)[O-],i
O=C(CSc1nc2ccccc2o1)Nc1ccccc1,i
O=c1/c(=C/c2ccco2)sc2n1CN(c1ccc([N+](=O)[O-])cc1)CN=2,i
C=CCOc1ccc(Cl)cc1/C=C(\C#N)c1nc2ccccc2[nH]1,i
COc1cccc(CN2CCCC3(CCN(C(=O)c4ncc(C)[nH]4)C3)C2)c1 (stereo unspecified),i
O=C(COc1cc(Cl)ccc1Cl)Nc1cccc(C(F)(F)F)c1,i
